Assay outcomes as filed in PubChem.
Sampled rows, rich in hits. Any-hit rate of the full collection: about 2%.
PAX8 reporter – PAX8 transcriptional activity inhibition | RMG-I TPO-luciferase reporter, SteadyGlo, 24 h | inhibition, % at 12.6 µM | 360,000 compounds, 1.2% hits;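 active = mean replicate inhibition at least 60% with every replicate also reaching 60%; inconclusive = only one of the two criteria is met; inactive = mean below 60% and not all replicates reaching 60%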;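 note: luciferase light reporting Pax8 driven TPO promoter activity; plate controls were median of neutral control wells for no effect and mitoxantrone controls for full effect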
CF NFkB block – inhibitors of cystic fibrosis induced NF-kB. AID 588850. inhibition, % at 5 µM. 360,000 compounds, 0.86% hits. KKLEB NF-kB-GFP reporter, PAF-induced, GFP fluorescence overnight;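 active = at least 50% inhibition at 5 µM, scaled per plate between neutral and stimulator controls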;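 note: PAF is a Pseudomonas aeruginosa culture filtrate used as stimulus; plate controls were PAF-stimulated DMSO wells for no effect and unstimulated DMSO wells for full effect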
EWS-Fli inh – inhibitors of EWS/Fli oncoprotein transcriptional activity. A673 NR0B1-luciferase reporter, viability-normalised. inhibition, % at 12.6 µM. 350,000 compounds, 0.67% hits;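 active = mean inhibition of at least 50% after viability correction, with every replicate also passing that limit; inconclusive = mean reaches 50% but only one of two replicates passes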;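 note: firefly luciferase signal divided by Alamar Blue viability fluorescence both relative to DMSO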
Shn3 inh set2 – inhibitors of Schnurri-3 3'UTR reporter in osteoblasts; inhibition, % at 12.5 µM; 360,000 compounds, 0.52% hits; Clone20 osteoblast Shn3 3'UTR firefly luciferase, 24 h;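 active = mean inhibition of at least 75% with every replicate also reaching 75%; inconclusive = mean inhibition at least 75% but some replicate below; inactive = mean inhibition below 75%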;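 note: 0% = median of neutral control wells and 100% = pilot-screen positive control compound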
LGR2 inh – blocks bursicon-induced cAMP signaling via Drosophila LGR2; HEK293 LGR2, CRE-luciferase, bursicon-stimulated, 4 h; 380,000 compounds, 0.35% hits; AID 720647; inhibition, % at 9.99 µM;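 active = drop in luminescence signal, shown as inhibition above about 50% in the replicate tests, limit read from the data, passing the limit was not always enough; inconclusive = probably only some replicates passing the limit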;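 note: agonist challenge used bursicon conditioned medium at about half maximal strength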
KKLEB tox – counter-screen for CF NF-kB inhibitors: cytotoxicity | activity change (cytotoxicity), % at 5 µM | AID 602141 | 360,000 compounds, 0.36% hits | KKLEB CF airway cells viability, ATPlite luminescence, overnight; stronger effect = lower value; cells stimulated with P. aeruginosa culture filtrate;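 active = corrected activity change at or below -50% at 5 µM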
Active calls of the source: *; ? = inconclusive; · = not tested or not shown.

SMILES | PAX8 reporter | CF NFkB block | EWS-Fli inh | Shn3 inh set2 | LGR2 inh | KKLEB tox
COc1ccc(NC(=O)Nc2ccc3c(c2)C(=O)N([C@H](C)CO)C[C@@H](C)[C@@H](CN(C)C(=O)Cc2ccccc2)OCCCC[C@H](C)O3)cc1 | 98.9* | · | -0.7 | · | 3.3 | ·
O=C(Cc1nnc(NC(=O)c2ccccc2)s1)N/N=C/c1ccco1 | 131.6* | -4.6 | -34.5 | -1.8 | · | 18.0
C[C@H]1CN([C@@H](C)CO)S(=O)(=O)c2ccc(C#CC3CC3)cc2O[C@@H]1CN(C)C(=O)CC1CC1 | · | · | -6.3 | · | -2.2 | ·
CCOC(=O)c1cc(C#N)c(SC)nc1C | -3.1 | -3.4 | 6.5 | -19.0 | -14.7 | -0.8
COc1ccccc1N1CCN(C(=O)C2CCCN(S(=O)(=O)c3ccc4c(c3)CCCN4C(C)=O)C2)CC1 (centres undefined) | 18.6 | -5.3 | · | 86.6* | 5.0 | -5.8
Cc1c(Cl)cccc1N/C(SCC(=O)N1CCCCCC1)=C(/C#N)c1nc2ccccc2s1 | 7.9 | 53.6* | · | 45.0 | 6.5 | -64.7*
COc1ccc(-c2cn(CC[C@@H]3CC[C@@H](NC(=O)Cc4ccccn4)[C@@H](CO)O3)nn2)cc1 | 62.1* | · | -7.9 | · | -24.0 | ·
COCC(=O)N1CC2(CCN(C(C)=O)CC2)c2c([nH]c3cc(OC)ccc23)[C@@H]1CO | · | · | -5.6 | · | -23.0 | ·
O=C(O)c1ccc(NS(=O)(=O)c2ccc3c(c2)C(=O)c2ccccc2C3=O)cc1 | -4.2 | 3.8 | 8.1 | -0.4 | 7.1 | 3.7
C[C@@H]1CN([C@@H](C)CO)C(=O)c2cc(NC(=O)C3CCCCC3)ccc2O[C@H]1CN(C)S(=O)(=O)c1cn(C)cn1 | -21.3 | · | -5.4 | · | -10.1 | ·
NC(Cc1ccc(Cl)cc1)c1csc(NC(=O)NCC2CCCCC2)n1 (centres undefined) | -8.6 | 22.4 | 48.7 | 84.2* | 24.3 | -16.7
COc1ccc(NC(=O)Nc2ccc3c(c2)C(=O)N([C@H](C)CO)C[C@@H](C)[C@@H](CN(C)Cc2ccc(C(F)(F)F)cc2)OCCCC[C@H](C)O3)cc1 | 73.3* | · | 4.6 | · | 4.7 | ·
CCCC(=O)NC(c1ccc(OC)c(OC)c1)c1cc(Cl)c2cccnc2c1O (centres undefined) | 20.0 | -1.5 | 9.7 | 87.8* | 16.1 | -4.8
O=C(O)c1ccccc1NC(c1ccccc1)c1ccc2cccnc2c1O (centres undefined) | 70.9* | -0.2 | 27.2 | -1.5 | 21.0 | -8.3
COc1ccc(N2CCN(C(=O)c3ccc(CS(=O)c4cccc(C)c4)o3)CC2)cc1 (centres undefined) | 27.8 | 2.9 | · | 17.6 | 19.5 | 6.2
O=c1cc(-c2ccc(Cl)cc2)oc(=O)[nH]1 | 22.0 | -12.2 | -26.1 | -2.4 | · | -6.4
O=C(CNC(=O)c1ccccc1O)N/N=C/c1cc(Br)ccc1OC(=O)/C=C/c1ccco1 | 41.8 | · | 21.2 | · | -14.8 | ·
COCC(C)n1c(C)cc(C(=O)COC(=O)c2cnc(Cl)c(Cl)c2)c1C (centres undefined) | 2.4 | -9.6 | 5.7 | 4.2 | 1.9 | 3.8
C[C@]12CCC(=O)C=C1CC[C@@H]1[C@@H]2CC[C@@]2(C)[C@H]1CC[C@]2(O)C(=O)CO | -1.5 | 22.1 | -0.6 | 29.3 | 26.2 | -3.0
Cc1cc(C(=O)CN2C(=O)C(=O)N(Cc3ccco3)C2=O)c(C)n1CCc1ccccc1 | 32.3 | 21.6 | 53.9* | 2.6 | 2.2 | -15.2
CCC(=O)N1C[C@@H](C)[C@H](OC)CN(C)C(=O)c2cc(NC(=O)c3cnccn3)ccc2OC[C@@H]1C | · | · | -0.6 | · | 17.7 | ·
C[C@H]1CN([C@@H](C)CO)C(=O)CCCn2cc(nn2)CO[C@H]1CN(C)C(=O)Nc1ccc(C(C)(C)C)cc1 | · | · | -4.3 | · | -4.8 | ·
CC(C)NC(=O)N(C)C[C@@H]1Oc2ccc(NC(=O)C3CC3)cc2CC(=O)N([C@@H](C)CO)C[C@H]1C | -16.5 | · | -8.8 | · | -38.5 | ·
CN(C)C(=O)C[C@H]1C[C@@H]2c3cc(NC(=O)Nc4ccc(F)cc4)ccc3O[C@@H]2[C@H](CO)O1 | -10.4 | · | -7.7 | · | -4.6 | ·
CCOC(=O)N1CCN(C(=O)c2ccc3c(c2)sc2nc(-c4ccc(OC)cc4)cn23)CC1 | · | 8.1 | · | 10.2 | 35.4 | -7.0
CC(Nc1ncnc2sccc12)c1ccccc1 (centres undefined) | 25.0 | -4.1 | 41.0 | 86.6* | -4.7 | 2.1
Cc1cnc(NC(=O)CCNC(=O)c2ccccc2Cl)s1 | -1.4 | -7.6 | -13.5 | -12.7 | -0.1 | -1.1
